In the library only some 5% were active in any assay of this set; here they are far more common.
HCMV inh: inhibitors of human cytomegalovirus; HFF cells, HCMV-luciferase reporter, 72 h; active compounds read low; activity change, negative = inhibition, % at 57.5 µM; 4.5% of 410,000 active; AID 1259415; in the data active means activity change below about -60%; inconclusive means no clear call, values can overlap the other calls; inactive means above about -39%
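Two-dose cell screen: HFF monolayers treated with compounds and infected with luciferase-expressing HCMV at 1 PFU/cell, 72 h at 37C, then lysed for luciferase measurement.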
Tb PYK inh: T. brucei pyruvate kinase inhibition; Potency, µM (titrated, usually from 76.8 µM), most hits filed as inhibitors; Q57TT1; TbPYK enzyme, Kinase-Glo Plus ATP luminescence, 45 min; 0.12% of 410,000 active; further: nearly all actives have a fitted effect of over 50% in size
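ADP (130 uM final) triggers the TbPYK reaction after compound addition; incubation is 45 min at room temperature. Kinase-Glo Plus is then added and luminescence imaged. Normalized data are fitted to concentration-effect curves.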
LmPK inh: inhibitors of Leishmania mexicana pyruvate kinase | Q27686 | purified LmPK, Kinase-Glo ATP luminescence, 1 h | Potency, µM (series often up to 57.5 µM), most hits filed as inhibitors | 0.37% of 290,000 active | AID 1721
Target sequence (Q27686 whole entry, looked up): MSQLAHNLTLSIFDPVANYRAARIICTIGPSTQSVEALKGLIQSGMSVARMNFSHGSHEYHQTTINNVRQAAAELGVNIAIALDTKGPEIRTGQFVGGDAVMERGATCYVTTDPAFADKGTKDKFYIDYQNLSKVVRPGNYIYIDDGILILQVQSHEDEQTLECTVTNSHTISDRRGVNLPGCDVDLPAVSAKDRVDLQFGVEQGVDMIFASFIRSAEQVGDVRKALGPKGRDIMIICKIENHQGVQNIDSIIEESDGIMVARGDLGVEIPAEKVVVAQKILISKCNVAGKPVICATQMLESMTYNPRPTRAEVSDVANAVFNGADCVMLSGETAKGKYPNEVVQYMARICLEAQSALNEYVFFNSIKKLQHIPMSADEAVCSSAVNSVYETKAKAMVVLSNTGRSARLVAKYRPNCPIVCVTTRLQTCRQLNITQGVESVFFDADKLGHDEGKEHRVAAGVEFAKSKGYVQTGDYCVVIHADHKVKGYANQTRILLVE
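qHTS format; LmPK 0.1 nM; substrates PEP 0.5 mM and ADP 0.1 mM. One-hour room-temperature incubation, then coupled luciferase luminescence; 0.5 nM enzyme wells mark activation.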
Vaccinia mCherry: inhibitors of vaccinia virus infection (mCherry reporter signal); AID 720579; Vaccinia virus mCherry reporter infection, fluorescence; Potency, µM (highest dose often 36.5 µM), most hits filed as inhibitors; 0.63% of 310,000 active; calls by dose curve; tested in A549 cells; further: nearly all actives have a fitted effect of over 35% in size
Vaccinia Venus: inhibitors of vaccinia virus (Venus reporter). AID 720580. 0.46% of 330,000 active. Potency, µM (series often up to 36.5 µM), hits mostly inhibitors. Vaccinia virus Venus reporter expression, fluorescence; calls by dose curve; tested in A549 cells; further: nearly all actives have a fitted effect of over 30% in size
Large screens that a line does not name were inactive. Unless noted, the call rests on the fitted dose curve; in most records, active means well fitted curve in the direction sought with a large enough effect; inconclusive means small, poorly fitted or top-dose-only effect, or another doubt; inactive means no such curve, though single readings can be large; an effect the other way counts as inactive or inconclusive.

Cc1cc(C(=O)Nc2c(C)nn(Cc3ccc(Cl)cc3)c2C)no1	none (no result: Vaccinia mCherry, Vaccinia Venus)
CN(C)c1ccc(C(=O)Nc2nc3c(s2)CCCC3)cc1	HCMV inh -66.6, Vaccinia mCherry inconclusive
Cc1nc2ccccn2c1C(=O)NC1CCCc2ccccc21 (stereo not given)	HCMV inh -72.3, Vaccinia mCherry inconclusive
COc1ccc(C2c3c(noc3C)CC(C)(O)C2C(C)=O)cc1 (stereo not given)	none (no result: Vaccinia mCherry, Vaccinia Venus)
O=C(Nc1nc2ccccc2s1)c1ccc(OCC2CCCO2)cc1 (stereo not given)	HCMV inh -88
COc1cc(/C=C/c2nc3ccccc3c(=O)[nH]2)ccc1OC(F)F	none (no result: Vaccinia mCherry, Vaccinia Venus)
CCOC(=O)c1ccc(N2C(=O)c3n[nH]c(-c4cccs4)c3C2c2ccc(O)c(OC)c2)cc1 (stereo not given)	HCMV inh -74 (no result: LmPK inh)
O=C(NC(=S)Nc1ccc(N2CCN(C(=O)c3ccccc3)CC2)cc1)c1cccs1	HCMV inh -63.6
CC1CCCN(S(=O)(=O)c2ccc(C(=O)Nc3nnc(-c4ccccn4)o3)cc2)C1 (stereo not given)	none
CCc1ccc2oc(-c3ccc(C)c(NC(=O)c4cc([N+](=O)[O-])ccc4N4CCOCC4)c3)nc2c1	HCMV inh inconclusive (no result: LmPK inh)
CCn1ccc(C(=O)N2CCOCC2)n1	none
O=C(NC1CCSc2ccccc21)c1c(F)cccc1Cl (stereo not given)	none
O=C1NC2=C(C(=O)CCC2)C(c2ccc(OC(F)F)cc2)N1 (stereo not given)	none
COc1ccc(C)cc1-n1nnnc1SCc1csc(C)n1	none
CCOC(=O)N1CCC(NS(=O)(=O)c2cc(Br)cc3c2N(C(=O)CC)CC3)CC1	HCMV inh -105.1
COc1cccc2c(Cl)c(CCCl)c(C)nc12	HCMV inh -69
COc1cc(-c2noc(CCCC(=O)Nc3ccc(C(N)=O)cc3)n2)cc(OC)c1OC	none
COC(=O)c1c(C)oc2ccc(N(C(=O)c3ccncc3)S(=O)(=O)c3ccccc3)cc12	Vaccinia Venus inconclusive (no result: Vaccinia mCherry)
COc1ccc(S(=O)(=O)N2CCN(C(=S)NCCc3ccccc3)CC2)cc1	none
CCc1nnc(SCC(=O)N(C)c2ccccc2)c2cc3sccc3n12	HCMV inh -67 (no result: LmPK inh)
CCOc1cccc(/C=N/NC(=S)Nc2cc(S(=O)(=O)N3CCOCC3)ccc2N2CCOCC2)c1O	HCMV inh -79, Vaccinia mCherry 7.1µM, Vaccinia Venus inconclusive
CC(CCc1ccccc1)NCC#N (stereo not given)	HCMV inh -61
Fc1ccc(Nc2ccnc(Nc3ccc(F)cc3)n2)cc1	Vaccinia mCherry 10µM, Vaccinia Venus 11.2µM
CCOc1ccc(/C=N/N2C(C)CCCC2C)cc1 (stereo not given)	none
COCCCNC(=S)N1CCN(c2nc(-c3ccc(F)cc3)cs2)CC1	HCMV inh -85 (no result: Vaccinia mCherry, Vaccinia Venus)
COc1ccccc1CNS(=O)(=O)c1ccc(N2CCCCS2(=O)=O)cc1	none (no result: LmPK inh)
Cc1ccc(-n2nnc(-c3nccn3C)n2)cc1	Tb PYK inh inconclusive, LmPK inh 14µM
CC1CC2CCCC(O)=C2C(=O)O1 (stereo not given)	HCMV inh -60.6 (no result: LmPK inh)
CC(C(=O)c1ccccc1)[n+]1cccc(Br)c1 (stereo not given)	none
O=C(Nc1cccc(-c2nc3cc(Cl)ccc3o2)c1)c1cc([N+](=O)[O-])ccc1N1CCOCC1	HCMV inh -63.1 (no result: LmPK inh)
C[C@@H](C(=O)NCc1ccccc1)N1C(=O)C2CC=CCC2C1=O (stereo not given in full)	none
C/C(=N\Nc1nccnc1Cl)c1ccc(O)c(C)c1	Vaccinia mCherry inconclusive
CCOC(=O)c1cc(OC(=O)c2ccccc2Br)n(-c2ccccc2)n1	none (no result: Vaccinia mCherry, Vaccinia Venus)
Cc1ccc(-c2nc(CN(C)C3CCOCC3)c(C)o2)s1	none (no result: Vaccinia mCherry, Vaccinia Venus)
CCN(CC)c1ccc(N=Cc2c(O)n(-c3ccccc3C)c(=O)[nH]c2=O)cc1	none
Cc1ccc(NC(=O)Nc2ccc([N+](=O)[O-])cc2)nc1	HCMV inh -70.0
CCc1ccccc1NC(=O)CCc1nc(-c2cccs2)no1	none (no result: Vaccinia mCherry, Vaccinia Venus)
S=C(NC1CCCC1)NC1CCCC1	none (no result: Vaccinia mCherry, Vaccinia Venus)
CCc1ccc2oc(-c3ccc(NC(=O)c4cccc(Cl)c4Cl)cc3)nc2c1	HCMV inh -70.1 (no result: LmPK inh)
CC(=O)c1c(C)[nH]c(C(=O)CSc2ncnc3sc(-c4ccccc4)cc23)c1C	HCMV inh -77.3
COc1ccc(-c2noc(CCC(=O)NC3CCCCCC3)n2)cc1	none (no result: Vaccinia mCherry, Vaccinia Venus)
